In PubChem BioAssay (EPA / NIEHS):
Where “and” joins values, the source holds several entries; their conditions need not be identical. Equal entries are not always repeated. Some structures have more than one record in an assay (separate samples or runs), and their calls can disagree. Calls of active or inactive are those of the source. Rule for the calls: active = hit-call score of the fitted dose curve at least 0.9, where 1 is the maximum; inactive = score below 0.9.

Legend:
Conditions in all cases: mRNA level, 48 h; actives raise or lower the signal
[1] = read-out: Insulin Like Growth Factor 1 (IGF1), IGF1 (gene 3479); test: LTEA_HepaRG_IGF1: Life Technologies and Expression Analysis (LTEA) Assay for Insulin Like Growth Factor 1 (IGF1) using HepaRG (AID 2283506)
Procedure, shortened: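 Expression measured by TaqMan qRT-PCR on a Fluidigm array, with three housekeeping genes for normalisation, after 48 h treatment of HepaRG cells. Top concentration 100 uM with half-log steps, 0.5% DMSO vehicle, bidirectional fit.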

[2] = read-out: Intercellular Adhesion Molecule 1 (ICAM1), ICAM1 (gene 3383); test: LTEA_HepaRG_ICAM1: Life Technologies and Expression Analysis (LTEA) Assay for Intercellular Adhesion Molecule 1 (ICAM1) using HepaRG (AID 2283507)
Procedure, shortened: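 Gain or loss of transcript in HepaRG hepatic cells is quantified by qRT-PCR after 48 h chemical exposure (up to 100 uM, half-log steps), with DMSO as baseline.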

[3] = read-out: Insulin-like growth factor-binding protein 1 (IGFBP1), IGFBP1 (gene 3484); test: LTEA_HepaRG_IGFBP1: Life Technologies and Expression Analysis (LTEA) Assay for Insulin-like growth factor-binding protein 1 (IGFBP1) using HepaRG (AID 2283508)
Procedure, shortened: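 mRNA induction or loss was quantified by qRT-PCR after 48 h chemical exposure of human HepaRG cells, with 0.5% DMSO as vehicle and baseline. Concentration-response over eight points up to 100 uM.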

[4] = read-out: Interleukin 6 Receptor (IL6R), IL6R (gene 3570); test: LTEA_HepaRG_IL6R: Life Technologies and Expression Analysis (LTEA) Assay for Interleukin 6 Receptor (IL6R) using HepaRG (AID 2283510);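 for AC50: differentiated human HepaRG liver cells in serum-free induction medium; TaqMan qRT-PCR signal normalized to ACTB GAPDH and POLR2A housekeeping genes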
Procedure, shortened: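 IL6R transcript level by qRT-PCR after 48 h chemical exposure (8-point, half-log, max 100 uM, 0.5% DMSO vehicle) of HepaRG cells in serum-free induction medium. Normalized to three housekeeping genes; curves fitted in both directions relative to DMSO.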

[5] = read-out: Potassium channel subfamily K member 1 (KCNK1), KCNK1 (gene 3775); test: LTEA_HepaRG_KCNK1: Life Technologies and Expression Analysis (LTEA) Assay for Potassium channel subfamily K member 1 (KCNK1) using HepaRG (AID 2283511)
Procedure, shortened: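 Human HepaRG cultures receive test chemicals for 48 h in 0.5% DMSO, top concentration 100 uM with half-log dilutions. Induction or suppression of KCNK1 mRNA relative to DMSO is derived by bidirectional fitting of qRT-PCR data.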

[6] = read-out: Keratin 19 (KRT19), KRT19 (gene 3880); test: LTEA_HepaRG_KRT19: Life Technologies and Expression Analysis (LTEA) Assay for Keratin 19 (KRT19) using HepaRG (AID 2283512)
Procedure, shortened: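 Gene-expression endpoint in the human liver line HepaRG after 48 h exposure to up to 100 uM test chemical with 0.5% DMSO vehicle; KRT19 mRNA by qRT-PCR, analyzed bidirectionally versus DMSO.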

[7] = read-out: JUN Transcription Factor, JUN (gene 3725); test: LTEA_HepaRG_JUN: Life Technologies and Expression Analysis (LTEA) Assay for JUN Transcription Factor using HepaRG (AID 2283513)
Procedure, shortened: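 mRNA measured by TaqMan qRT-PCR after 48 h chemical exposure of HepaRG cultures; normalization to three housekeeping genes. Duplicate eight-point half-log curves from 100 uM in 0.5% DMSO; gain or loss fitted against DMSO baseline.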

[8] = read-out: Lipase C (LIPC), LIPC (gene 3990); test: LTEA_HepaRG_LIPC: Life Technologies and Expression Analysis (LTEA) Assay for Lipase C (LIPC) using HepaRG (AID 2283514)
Procedure, shortened: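 In this multiplexed gene-expression screen, human HepaRG cultures received test chemicals for 48 h across eight concentrations with 100 uM highest, in duplicate. Values reflect LIPC mRNA induction or suppression versus DMSO vehicle, from normalized qRT-PCR.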

[9] = read-out: MicroRNA 122 (MIR122), gene 406906; test: LTEA_HepaRG_MIR122: Life Technologies and Expression Analysis (LTEA) Assay for MicroRNA 122 (MIR122) using HepaRG (AID 2283516); note: the transcript read is the microRNA miR-122
Procedure, shortened: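 Expression measured by microfluidic qRT-PCR with three housekeeping genes for normalisation, after 48 h treatment of HepaRG cultures. Eight concentrations (top 100 uM, half-log steps, 0.5% DMSO vehicle) in duplicate; gain or loss fitted relative to vehicle.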

[10] = read-out: matrix metalloproteinase-10 (MMP10), MMP10 (gene 4319); test: LTEA_HepaRG_MMP10: Life Technologies and Expression Analysis (LTEA) Assay for matrix metalloproteinase-10 (MMP10) using HepaRG (AID 2283517)
Procedure, shortened: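 In differentiated HepaRG cultures kept in 0.5% DMSO, test chemicals act for 48 h over an eight-point range with a top dose of 100 uM. Expression is then quantified by TaqMan RT-PCR against ACTB, GAPDH and POLR2A.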

MYC, MYC (gene 4609) = test: LTEA_HepaRG_MYC: Life Technologies and Expression Analysis (LTEA) Assay for MYC using HepaRG (AID 2283518)
Procedure, shortened: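 Cells are thawed, plated and cultured 48 h, then treated for 48 h with test chemicals (eight half-log concentrations from 100 uM, 0.5% DMSO vehicle). RNA is isolated and MYC expression quantified by qRT-PCR against three housekeeping genes.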

[11] = read-out: matrix metalloproteinase-3 (MMP3), MMP3 (gene 4314); test: LTEA_HepaRG_MMP3: Life Technologies and Expression Analysis (LTEA) Assay for matrix metalloproteinase-3 (MMP3) using HepaRG (AID 2283519)
Procedure, shortened: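 Human liver HepaRG cultures received chemicals (top concentration 100 uM, 0.5% DMSO) for 48 h in duplicate. MMP3 mRNA induction or loss was then assessed via TaqMan qRT-PCR with housekeeping-gene normalisation.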

[12] = read-out: Paternally Expressed 10 (PEG10), PEG10 (gene 23089); test: LTEA_HepaRG_PEG10: Life Technologies and Expression Analysis (LTEA) Assay for Paternally Expressed 10 (PEG10) using HepaRG (AID 2283520);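 for AC50: differentiated HepaRG human liver cells in serum-free induction medium with 0.5% DMSO; PEG10 transcript by qRT-PCR normalised to ACTB GAPDH and POLR2A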
Procedure, shortened: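 PEG10 transcript measured by Fluidigm qRT-PCR, normalized to three housekeeping genes, in HepaRG cells treated 48 h (highest 100 uM, half-log steps, 0.5% DMSO vehicle). Cells plated 48 h before switching to serum-free induction medium.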

[13] = read-out: Protein phosphatase 2A (PPP2R4), PTPA (gene 5524); test: LTEA_HepaRG_PPP2R4: Life Technologies and Expression Analysis (LTEA) Assay for Protein phosphatase 2A (PPP2R4) using HepaRG (AID 2283522)
Procedure, shortened: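 Expression was quantified by Fluidigm qRT-PCR normalised to three housekeeping genes after 48 h treatment. Human HepaRG cells received an 8-point series from 100 µM downward by half-logs, in duplicate with 0.5% DMSO vehicle and 1 mM phenobarbital as induction control.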

[14] = read-out: Phosphatase and tensin (PTEN), PTEN (gene 5728); test: LTEA_HepaRG_PTEN: Life Technologies and Expression Analysis (LTEA) Assay for Phosphatase and tensin (PTEN) using HepaRG (AID 2283523)
Procedure, shortened: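 Expression of PTEN is quantified in the human liver line HepaRG following two days of dosing (top concentration 100 uM, half-log dilutions, 0.5% DMSO). Values derive from bidirectional curve fitting relative to DMSO controls.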

[15] = read-out: solute carrier (SLC22A1), SLC22A1 (gene 6580); test: LTEA_HepaRG_SLC22A1: Life Technologies and Expression Analysis (LTEA) Assay for solute carrier (SLC22A1) using HepaRG (AID 2283524);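 for AC50: differentiated human HepaRG liver cells in serum-free induction medium; TaqMan qRT-PCR normalized to ACTB GAPDH and POLR2A housekeeping genes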
Procedure, shortened: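 Transcript induction or suppression of SLC22A1 in human HepaRG cultures is scored after 48 h chemical treatment, with DMSO (0.5%) as baseline for bidirectional fitting. Concentrations span eight half-log points topping at 100 uM.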

[16] = read-out: Pyruvate Dehydrogenase Kinase 4 (PDK4), PDK4 (gene 5166); test: LTEA_HepaRG_PDK4: Life Technologies and Expression Analysis (LTEA) Assay for Pyruvate Dehydrogenase Kinase 4 (PDK4) using HepaRG (AID 2283525)
Procedure, shortened: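 Eight-point, half-log concentration series (max 100 uM, 0.5% DMSO) applied to differentiated HepaRG cells for 48 h in duplicate. Endpoint: PDK4 mRNA induction or repression by qRT-PCR against DMSO baseline.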

[17] = read-out: Interleukin 6 (IL6), IL6 (gene 3569); test: LTEA_HepaRG_IL6: Life Technologies and Expression Analysis (LTEA) Assay for Interleukin 6 (IL6) using HepaRG (AID 2283509)
Procedure, shortened: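 Changes in IL6 mRNA, up or down relative to 0.5% DMSO controls, were derived from concentration-response curves in human HepaRG cells treated for 48 h at up to 100 uM, with ACTB, GAPDH and POLR2A as normalizers.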

[18] = read-out: Nuclear factor NF-kappa-B p105 subunit (Homo sapiens) (UniProt P19838); test: LTEA_HepaRG_NFKB1: Life Technologies and Expression Analysis (LTEA) Assay for Nuclear Factor Kappa B Subunit 1 (NFKB1) using HepaRG (AID 2283521);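 note: differentiated human HepaRG liver cells in serum-free induction medium; TaqMan qRT-PCR transcript normalised to ACTB GAPDH and POLR2A housekeeping genes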
Procedure, shortened: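 HepaRG, 48 h exposure; 8-pt half-log series from 100 uM in 0.5% DMSO; duplicates. Readout: NFKB1 mRNA by qRT-PCR (Fluidigm arrays), housekeeping-normalized. Gain/loss fit vs DMSO baseline.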

[19] = read-out: Lipoprotein lipase (LPL), LPL (gene 4023); test: LTEA_HepaRG_LPL: Life Technologies and Expression Analysis (LTEA) Assay for Lipoprotein lipase (LPL) using HepaRG (AID 2283515)
Procedure, shortened: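 Concentration-response testing used half-log steps from 100 uM in 0.5% DMSO on human HepaRG cells, 48 h, duplicate wells. Phenobarbital 1 mM served as induction control; LPL mRNA was normalized to ACTB, GAPDH, POLR2A.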

Sequence of Nuclear factor NF-kappa-B p105 subunit (Homo sapiens) (P19838 whole entry, looked up): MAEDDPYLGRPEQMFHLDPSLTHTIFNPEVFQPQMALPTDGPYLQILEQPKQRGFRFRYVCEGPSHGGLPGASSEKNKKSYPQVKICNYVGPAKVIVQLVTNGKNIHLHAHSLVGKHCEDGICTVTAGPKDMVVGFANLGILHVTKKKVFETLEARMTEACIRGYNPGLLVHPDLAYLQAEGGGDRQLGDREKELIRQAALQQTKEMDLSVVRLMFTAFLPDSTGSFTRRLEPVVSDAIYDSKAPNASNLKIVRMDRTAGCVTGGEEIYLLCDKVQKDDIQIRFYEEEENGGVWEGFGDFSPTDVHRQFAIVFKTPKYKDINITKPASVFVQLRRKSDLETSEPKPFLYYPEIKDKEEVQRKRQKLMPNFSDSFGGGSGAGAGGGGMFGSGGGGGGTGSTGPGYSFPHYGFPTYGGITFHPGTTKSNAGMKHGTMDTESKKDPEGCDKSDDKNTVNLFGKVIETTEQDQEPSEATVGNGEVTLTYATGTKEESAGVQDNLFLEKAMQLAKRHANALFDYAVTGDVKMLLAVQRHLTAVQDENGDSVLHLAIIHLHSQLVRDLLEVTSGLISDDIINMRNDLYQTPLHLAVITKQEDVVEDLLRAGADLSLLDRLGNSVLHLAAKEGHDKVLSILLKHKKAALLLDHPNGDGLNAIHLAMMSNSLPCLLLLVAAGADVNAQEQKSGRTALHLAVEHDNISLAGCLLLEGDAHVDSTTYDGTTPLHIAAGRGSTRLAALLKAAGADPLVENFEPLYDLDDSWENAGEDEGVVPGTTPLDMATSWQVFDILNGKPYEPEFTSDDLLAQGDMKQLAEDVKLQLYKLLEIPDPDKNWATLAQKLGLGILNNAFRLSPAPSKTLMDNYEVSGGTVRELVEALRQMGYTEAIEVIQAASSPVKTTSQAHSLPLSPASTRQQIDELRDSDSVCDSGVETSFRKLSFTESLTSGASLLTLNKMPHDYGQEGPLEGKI

S=C(S)NCCNC(=S)S.[Mn+2].[S-]C([S-])=NCCN=C([S-])[S-].[Zn+2]
AC50 [1]: 1.35 µM (active) and 1.45 µM (active) and 2.57 µM (active) | AC50 [2]: 1.8 µM (active) and 2.09 µM (active) and 2.17 µM (active) | AC50 [3]: 56.2 nM (active) and 104 nM (active) and 174 nM (active) | AC50 [4]: 1.55 µM (active) and 1.5 µM (active) and 1.32 µM (active) | outcome [5]: inactive | AC50 [6]: 5.39 µM (active) and 11.4 µM (active) | outcome [6]: inactive | AC50 [7]: 1.36 µM (active) and 1.75 µM (active) | outcome [7]: inactive | AC50 [8]: 1.21 µM (active) and 1.2 µM (active) and 1.48 µM (active) | AC50 [9]: 780 nM (active) and 954 nM (active) and 816 nM (active) | AC50 [10]: 846 nM (active) and 655 nM (active) | AC50 (MYC, MYC (gene 4609)): 4.59 µM (active) and 3.61 µM (active) | outcome (MYC, MYC (gene 4609)): inactive | outcome [11]: inactive | AC50 [12]: 110 nM (active) and 262 nM (active) and 190 nM (active) | AC50 [13]: 960 nM (active) and 2.26 µM (active) | AC50 [14]: 1.75 µM (active) and 2.98 µM (active) and 2.22 µM (active) | AC50 [15]: 985 nM (active) and 1.14 µM (active) and 908 nM (active) | AC50 [16]: 3.66 µM (active) and 3.63 µM (active) | outcome [16]: inactive

CCSC(=O)N(CC(C)C)CC(C)C
outcome [1]: inactive | outcome [2]: inactive | outcome [3]: inactive | outcome [17]: inactive | outcome [4]: inactive | outcome [5]: inactive | outcome [6]: inactive | outcome [7]: inactive | outcome [9]: inactive | outcome [10]: inactive | outcome (MYC, MYC (gene 4609)): inactive | outcome [11]: inactive | outcome [12]: inactive | outcome [18]: inactive | outcome [13]: inactive | outcome [14]: inactive | outcome [15]: inactive | outcome [16]: inactive

CCCN(CCC)c1c([N+](=O)[O-])cc(C(F)(F)F)c(N)c1[N+](=O)[O-]
AC50 [1]: 22.7 µM (active) | outcome [2]: inactive | outcome [3]: inactive | outcome [4]: inactive | outcome [5]: inactive | outcome [6]: inactive | outcome [7]: inactive | AC50 [8]: 50 µM (active) | outcome [10]: inactive | AC50 (MYC, MYC (gene 4609)): 50 µM (active) | outcome [11]: inactive | AC50 [12]: 17.4 µM (active) | outcome [18]: inactive | outcome [13]: inactive | outcome [14]: inactive | AC50 [15]: 27.2 µM (active) | outcome [16]: inactive

CCCCOCCOCCOCc1cc2c(cc1CCC)OCO2
AC50 [1]: 21.3 µM (active) | outcome [2]: inactive | outcome [3]: inactive | outcome [4]: inactive | outcome [5]: inactive | outcome [6]: inactive | outcome [7]: inactive | outcome [8]: inactive | outcome [19]: inactive | outcome [9]: inactive | outcome [10]: inactive | outcome (MYC, MYC (gene 4609)): inactive | outcome [11]: inactive | outcome [12]: inactive | outcome [18]: inactive | outcome [13]: inactive | outcome [14]: inactive | outcome [15]: inactive | AC50 [16]: 17.8 µM (active)

O=C(c1ccccc1)C1CCCCC1
outcome [1]: inactive | outcome [2]: inactive | outcome [3]: inactive | outcome [17]: inactive | outcome [4]: inactive | outcome [5]: inactive | outcome [6]: inactive | outcome [7]: inactive | outcome [9]: inactive | outcome [10]: inactive | outcome (MYC, MYC (gene 4609)): inactive | outcome [11]: inactive | outcome [12]: inactive | outcome [18]: inactive | outcome [13]: inactive | outcome [14]: inactive | outcome [15]: inactive | outcome [16]: inactive

CCOC(=O)C(C)Oc1ccc(Oc2nc3ccc(Cl)cc3o2)cc1 (stereo unspecified)
AC50 [1]: 20.2 µM (active) | outcome [2]: inactive | outcome [3]: inactive | outcome [4]: inactive | outcome [5]: inactive | outcome [6]: inactive | outcome [7]: inactive | outcome [8]: inactive | outcome [9]: inactive | outcome [10]: inactive | outcome (MYC, MYC (gene 4609)): inactive | outcome [11]: inactive | outcome [12]: inactive | outcome [18]: inactive | outcome [13]: inactive | outcome [14]: inactive | AC50 [15]: 9.92 µM (active) | outcome [16]: inactive
